Screening data: PubChem, National Center for Advancing Translational Sciences (NCATS)
NS1 inh: inhibitors of influenza NS1 protein function; Potency, µM (titrated, usually from 46.1 µM); actives 0.4% (n = 270,000); AID 2326; calls by dose curve; further: actives are rising curves; nearly all actives have a fitted effect of over 50% in size
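In this qHTS, NS1 from influenza A is expressed in budding yeast, where it slows growth. Cells are switched from glucose to 2% galactose medium (pH 6.0, -URA), treated with compound, and growth recovery is read at OD600.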
Pf growth 48h: P. falciparum growth inhibition at 48 hours (one generation); P. falciparum luciferase growth in erythrocytes, 48 h; Potency, µM (top dose mostly 28.7 µM), hits mostly inhibitors; actives 5.9% (n = 310,000)
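Cell-based growth assay: transgenic P. falciparum expressing firefly luciferase, cultured in red cells within RPMI 1640 containing 0.5% w/v Albumax, 24 mM bicarbonate and gentamycin. A drop in luciferase activity indicates inhibition.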
Cycloheximide cs: affects cycloheximide protein synthesis inhibition readout, counter-screen; cell reporter, cycloheximide protein synthesis inhibition counterscreen; max response, %; actives 12% (n = 300,000); AID 2314; in the data active means max response mostly above about 13%, no sharp cut-off; inactive means mostly below about 14%; further: read at 38.3 µM for the half of the compounds with a filed dose
Pf growth 96h: P. falciparum growth inhibition at 96 hour, primary screen for plastid delayed-death inhibitors | AID 504834 | actives 6.9% (n = 320,000) | P. falciparum luciferase reporter growth, 96 h | Potency, µM (series often up to 28.7 µM), most hits filed as inhibitors
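P. falciparum expressing integrated firefly luciferase grown in erythrocytes (2% hematocrit, 0.05% parasitemia final) with compounds for 96 hours at 37 C, 5% CO2. Growth inhibition read as loss of luminescence after adding luciferase detection reagent.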
Shiga toxin inh: blocks Shiga toxin action in Vero cells; Vero cells, Shiga toxin protein synthesis inhibition reporter; actives 9.2% (n = 290,000); inhibition, % at 38.7 µM; AID 2315; in the data active means inhibition mostly above about 28%, no sharp cut-off; inactive means mostly below about 43%
Of the large screens only hits and unclear results are named; the others gave an inactive call. A selection: hits, their analogues and other compounds. The true share with any hit is near 21%. Unless noted, the call rests on the fitted dose curve; in most records, active means well fitted inhibition curve with a large enough effect; inconclusive means small, poorly fitted or top-dose-only effect, or another doubt; inactive means no such curve, though single readings can be large or run the other way.

COc1cc(O)c(C(CC(=O)N2CCCC2)c2cc(OC)c(OC)c(OC)c2)c(OC)c1 (stereo not drawn)	Pf growth 48h inconclusive
O=C(O)c1cccc(N2C(=O)C3CC=CCC3C2=O)c1 (stereo not drawn)	none
CCc1ccc2[nH]c(=O)c(CN(Cc3ccc(OC)cc3)Cc3nnnn3CCOC)cc2c1	Pf growth 48h 1.9µM, Pf growth 96h inconclusive
Cc1nc(-c2ccc(O)c(O)c2)cs1	none (no result: Pf growth 48h)
c1ccc(-c2nc(N3CCCCCC3)nc(-n3ccnc3)n2)cc1	Pf growth 48h inconclusive
O=C(Nc1cc2c3c(c1)CC(=O)N3CCC2)C1CCCCC1	none (no result: NS1 inh, Cycloheximide cs, Shiga toxin inh)
COc1ccc(NC(=O)C/C(C)=N/NC(=O)c2cnccn2)cc1	Cycloheximide cs 28, Shiga toxin inh 99
O=C(NCc1cccnc1)C1CCC(CNS(=O)(=O)c2cccc3nsnc23)CC1 (stereo not drawn)	none
CCCS(=O)(=O)NCc1ccc2c(c1)cc(C)n2C	NS1 inh inconclusive
CCOc1cc(/C=N/NC(N)=O)cc(Br)c1OCc1ccccc1	none
C=CCOc1ccccc1CN1CCC(CO)(CCOc2ccccc2)CC1	Pf growth 48h inconclusive
CC1CCC2(CC1)NC(=O)N(CC(=O)N1CCN(C(=O)c3cccs3)CC1)C2=O (stereo not drawn)	none (no result: NS1 inh, Cycloheximide cs, Shiga toxin inh)
CCOCc1cnc(C)nc1NCC(=O)c1c(C)[nH]c2cc(C)ccc12	Pf growth 48h 0.828µM, Pf growth 96h 0.294µM
Cc1ccn2c(NC(C)(C)C)c(-c3cccs3)nc2c1	none
O=C(NC(=S)Nc1ccc2c(c1)OCCO2)c1ccco1	Cycloheximide cs 46, Shiga toxin inh 100
CCCn1cc(SCC(=O)NC2CCCC2)c2ccccc21	Pf growth 48h 9.28µM, Pf growth 96h inconclusive
N#Cc1ccsc1NC(=O)CN1CCN(S(=O)(=O)c2ccccc2C(F)(F)F)CC1	Pf growth 96h inconclusive
CCCc1cc(C(=O)NCc2ccccc2)no1	Cycloheximide cs 27, Shiga toxin inh 59
CC(C)C(c1nnnn1C1CCCCC1)N1CCc2ccccc21 (stereo not drawn)	Pf growth 48h 12µM (no result: Pf growth 96h)
COCCCn1c(C2CCCCC2)nc2oc3cc(OC)ccc3c(=O)c2c1=O	Pf growth 48h inconclusive, Pf growth 96h 0.93µM
CC(C)CC(=O)NC(=S)Nc1nc(-c2cccc3ccccc23)cs1	Pf growth 96h 13µM
CCc1nn(C(CC)C(=O)NCCCN2CC(C)CC(C)C2)c(=O)c2cc3oc(C)cc3n12 (stereo not drawn)	Pf growth 48h inconclusive, Pf growth 96h 0.19µM
CCOC(=O)C1(Cc2cccc(Cl)c2)CCCN(C(=O)c2cccc(C)n2)C1 (stereo not drawn)	Pf growth 48h inconclusive, Pf growth 96h inconclusive
COc1cccc(NC(=O)CN(C)C(=O)c2c(-c3ccccc3)noc2C)c1	none
O=C(O)C/C(=C\c1ccco1)C(=O)O	none (no result: Pf growth 48h, Cycloheximide cs, Pf growth 96h, Shiga toxin inh)
CCCc1cc(=O)oc2cc(C)cc(OC(=O)c3ccco3)c12	Pf growth 48h inconclusive
COc1cc2cc(CN(CCCN3CCOCC3)C(=O)Nc3ccccc3F)c(=O)[nH]c2cc1OC	none
COc1ccccc1CCc1nnc(CCC(=O)NCCCOc2cccnc2)o1	Pf growth 96h inconclusive
Cc1onc(-c2ccccc2Cl)c1C(=O)Nc1ccccc1N1CCOCC1	Pf growth 96h inconclusive (no result: Pf growth 48h)
Cc1cc(C)nc(/N=C(\N)Nc2ccc(SC(F)F)cc2)n1	Pf growth 48h 12µM, Pf growth 96h 13µM
O=C(C[C@H]1C(=O)N(CCc2ccccc2)C[C@@H]1Cc1ccccc1)Nc1ccccc1	Pf growth 48h inconclusive, Pf growth 96h 10µM
Cn1nc(C(=O)NCc2ccco2)c2ccccc2c1=O	none
Cc1cc(N)c2cc(OCCOc3ccc4nc(C)cc(N)c4c3)ccc2n1	none (no result: Pf growth 48h, Cycloheximide cs, Pf growth 96h, Shiga toxin inh)
CC(=O)Nc1ccc2c(c1)OCCO2	none
Nc1nonc1C(=O)N/N=C/c1cc(Br)ccc1O	Pf growth 48h 4.1µM, Cycloheximide cs 32, Shiga toxin inh 82
CC1=CC(C2CC(=O)N(c3ccccc3C)C2=O)CC2C(=O)N(c3ccccc3C)C(=O)C12 (stereo not drawn)	none
COc1ccc(OC(=O)c2cnc3n(c2=O)CCS3)cc1	Cycloheximide cs 15.5
Cc1[nH]n(-c2ccccc2)c(=O)c1C=Nc1cccc(F)c1	Shiga toxin inh 57
O=C(Nc1nc(-c2ccccc2)cs1)c1ccco1	Cycloheximide cs 89, Shiga toxin inh 122
Cc1cc(-c2c(C)[nH]n(-c3ccc(Cl)cc3)c2=O)n(-c2ccc(Cl)cc2)n1	Pf growth 48h inconclusive, Pf growth 96h 1µM
O=C(NC1CCCCC1)c1ccc(S(=O)(=O)NCc2ccco2)cc1	none
CCOc1ccc(Oc2c(/C=N/NC(=O)C3CC3)c(C)nn2-c2ccccc2)cc1	Pf growth 48h 3.29µM, Pf growth 96h inconclusive
O=C(Nc1ncccn1)c1cccc(F)c1	Cycloheximide cs 10.9, Pf growth 96h inconclusive, Shiga toxin inh 21.5
O=C(NC(=O)c1ccccc1)Nc1ccc(Cl)cn1	Cycloheximide cs 51.5, Shiga toxin inh 145.3
COc1ccc(CNC(=O)c2ccc(C(C)C)cc2)cc1	Cycloheximide cs 46.3, Shiga toxin inh 157.4
Cc1ccc(/C=[N+](\[O-])c2ccc(N(C)C)cc2)c2nsnc12	Cycloheximide cs 33.6, Shiga toxin inh 84.9 (no result: NS1 inh)
CC1CCN(C(=O)CSc2ccc(-c3cccc([N+](=O)[O-])c3)nn2)CC1	none (no result: NS1 inh)
OC(CNCc1ccco1)Cn1c2ccc(Br)cc2c2cc(Br)ccc21 (stereo not drawn)	Pf growth 96h 0.29µM (no result: Pf growth 48h)
COCCNC(=O)c1ccc(-n2c(SCc3ccncc3)nc3ccccc3c2=O)cc1	Pf growth 48h inconclusive (no result: NS1 inh)
CCOc1cccc(C(=O)NC(=S)Nc2ccccc2)c1	Cycloheximide cs 104.5, Shiga toxin inh 141.2
CC(=O)O/N=C/c1c(N2CCOCC2)n(C)c2ccccc12	Pf growth 48h 3.7µM, Pf growth 96h 3.7µM
CCCCSc1nnc2n(CCc3ccccc3)c(=O)c3c4c(sc3n12)COC(C)(C)C4	Pf growth 96h 1.7µM
COc1ccc(NC2CCCN(C(=O)CN3CCOC3=O)C2)cc1 (stereo not drawn)	Cycloheximide cs 38, Pf growth 96h inconclusive, Shiga toxin inh 62
CC(CC(=O)O)CC(=O)Nc1ccccc1C(=O)O (stereo not drawn)	none (no result: Pf growth 96h)
